# High-throughput results: PubChem BioAssay, National Center for Advancing Translational Sciences (NCATS)
# Rows were chosen to be rich in hits. Some 7.4% of all compounds tested hit in one or more screens of this group.
# KinaseGlo FLuc = blocks Kinase-Glo luciferase, a counter-screen artifact; Q27757; Kinase-Glo luciferase, ATP luminescence, 8 min; Potency, µM (series often up to 38.3 µM), inactives show top-dose activity change, negative = inhibition, actives largely listed as inhibitors; actives 0.28% (n = 200,000); AID 1379; also: % is scaled to controls: 0 for no effect and ±100 for the full control effect; nearly all actives have a fitted effect of over 60% in size
#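 Kinase-Glo luciferase light output from ATP and luciferin was measured with 10 uM ATP, within the enzyme's linear range. Buffer: 50 mM imidazole pH 7.2, 50 mM KCl, 7 mM MgCl2, 0.01% Tween 20, 0.05% BSA; luminescence read after 8 min at ambient temperature.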
# Rab9 prom act = Rab9 promoter activation. actives 2.8% (n = 320,000). Potency, µM (titrated, usually from 9.22 µM), for inactives: at the top dose activation, negative = inhibition, usual class: activators. AID 485297. Huh7 Rab9 promoter-luciferase reporter, luminescence, 24 h; also: % of control where 0% means no effect; nearly all actives have a fitted effect of over 60% in size
#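 Huh7 cells stably carrying a Rab9 promoter-luciferase reporter, 1500 cells per well in OP-MEM I with 10% FBS, treated with compound 24 hours at 37C. Luciferase activity read by luminescence after 10 minutes with Amplite reagent.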
# ELG1 genotox = inducers of genotoxicity in HEK293T ELG1-luciferase cells; HEK293T ELG1-luciferase reporter, luminescence, 16 h; actives 1.3% (n = 330,000); AID 504466; Potency, µM (titrated, usually from 46 µM), for the others: at the highest dose activity change, positive = activation, most hits filed as activators; also: % of control where 0% means no effect; nearly all actives have a fitted effect of over 60% in size
#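 Reporter readout depends on ELG1 protein level, which increases with genetic stress. After 16 hr compound exposure at 37 °C, luciferase activity was quantified using ONE-Glo.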
# NPC1 prom act = activators of NPC1 promoter. Huh7 NPC1 promoter luciferase reporter, 24 h. Potency, µM (top dose mostly 9.22 µM), without a hit: top-dose activation, hits mostly activators. actives 2.4% (n = 320,000). AID 485313; also: % of control where 0% means no effect; nearly all actives have a fitted effect of over 60% in size
#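 Luminescence read-out of NPC1 promoter-driven luciferase in stably transfected Huh7 cells; compounds delivered in DMSO and left 24 h at 37C, 5% CO2, qHTS titration format.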
# SMN2 splice enh = SMN2 splice variant enhancement; HEK293 SMN2-luciferase splicing reporter, luminescence, 30-36 h; Potency, µM (series often up to 46.1 µM), for inactives: at the highest dose activity change, positive = activation, actives largely listed as activators; actives 2.8% (n = 210,000); AID 1458; also: % of control where 0% means no effect; nearly all actives have a fitted effect of over 55% in size
#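 qHTS luciferase splicing reporter: luminescence rises when SMN2 exon 7 is included in transfected HEK293 cells. Compound exposure lasted 30-36 h at 37C, with 4.5 mM final sodium butyrate as control, followed by a ONE-Glo read.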
# FLuc modulator = inhibits or activates purified firefly luciferase, miR-21 counter-screen. purified FLuc, Km substrates, luminescence inhibition. Potency, µM (top dose mostly 57.5 µM), inactives show at the top dose activity change, negative = inhibition, most hits filed as inhibitors. actives 6.9% (n = 360,000);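 also: plate controls were vehicle for no effect and reference inhibitor for full effect; nearly all actives have a fitted effect of over 55% in size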
# Target sequence (P08659 whole entry, looked up): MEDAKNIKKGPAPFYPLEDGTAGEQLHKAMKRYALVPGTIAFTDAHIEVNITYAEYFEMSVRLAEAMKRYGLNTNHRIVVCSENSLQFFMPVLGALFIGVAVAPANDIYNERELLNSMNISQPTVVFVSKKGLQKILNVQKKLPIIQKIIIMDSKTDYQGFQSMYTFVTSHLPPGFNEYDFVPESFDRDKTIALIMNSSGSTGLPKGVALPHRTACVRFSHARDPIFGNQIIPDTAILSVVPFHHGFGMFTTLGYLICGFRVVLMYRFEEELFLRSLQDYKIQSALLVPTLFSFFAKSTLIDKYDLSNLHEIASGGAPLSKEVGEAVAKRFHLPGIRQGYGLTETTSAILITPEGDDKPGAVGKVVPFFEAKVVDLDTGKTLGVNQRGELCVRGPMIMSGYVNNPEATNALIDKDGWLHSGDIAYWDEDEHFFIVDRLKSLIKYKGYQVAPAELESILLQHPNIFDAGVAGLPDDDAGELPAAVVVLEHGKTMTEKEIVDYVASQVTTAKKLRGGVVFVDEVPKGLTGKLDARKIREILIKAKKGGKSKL
#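 Biochemical qHTS of compounds, final roughly 60 µM downward over six points, against 10 nM purified firefly luciferase using Km concentrations of substrates (10 uM D-luciferin, 10 uM ATP) in Tris acetate pH 7.5 buffer; luminescence output.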
# Active calls of the source: *; ? = inconclusive; . = no result shown; [ ] = remark or other dose. Calls follow the shape of the dose curve; as a rule, active = well fitted curve in the direction sought with a large enough effect; inconclusive = small, poorly fitted or top-dose-only effect, or another doubt; inactive = no such curve, though single readings can be large; an effect the other way counts as inactive or inconclusive. Potency is read from the fitted curve at half-maximal effect.
SMILES,KinaseGlo FLuc,Rab9 prom act,ELG1 genotox,NPC1 prom act,SMN2 splice enh,FLuc modulator
O=C(N/N=C/c1ccccn1)c1ccccc1,-5%,3.5µM*,?,?,11µM*,11µM*
COCCNC(=O)c1noc2c1CCc1cc(OC)ccc1-2,-2%,?,?,3.5µM*,7.9µM*,?
O=C(Nc1cccc(OC(=O)c2ccco2)c1)c1ccco1,-5%,-1%,13%,2%,0%,-6%
COc1ccc(C2NC(=O)N(C)C3=C2C(=O)N(c2ccc(F)cc2)C3)cc1 (centres undefined),.,.,.,.,.,0%
Cc1cc2c(c(=O)o1)C1O[C@](c3ccsc3)(Cc3ccccc31)O2,.,-11%[1.84 µM],.,1%[1.84 µM],.,4%[11.5 µM]
CC(C)Cc1nnc(NC(=O)CC(=O)Nc2ccccc2C(=O)O)s1,-3%,7%,8%,12%,-10%,15µM*
O=C(Oc1ccccc1Cl)c1ccc2c(=O)n3c(nc2c1)CCC3,.,0%,?,-5%,.,17µM*
CCCn1c(SCC(=O)NC2CC2)nnc1-c1cccs1,.,25%,7%,5%,.,2%
Cc1ccc(CNc2nc3ccccc3s2)s1,-3%,0.35µM*,?,0.35µM*,1.3µM*,0.34µM*
CCc1ccc(Nc2cnn(-c3nc4ccccc4s3)c(=O)c2Cl)cc1,1%,?,6%,21%,?,12µM*
COc1ccccc1CNC(=O)CCNS(=O)(=O)c1ccc2c(c1)CC(C)N2C(C)=O (centres undefined),.,0%,0%,1%,.,-1%
CCC(CC)NC(=O)/C=C/c1ccccc1Cl,-11%,27%,16%,21%,?,?
COc1ccc(C(=O)NCc2ccc(-c3nc4ccccc4s3)cc2)cc1OC,-4%,?,16µM*,16%,-21%,1.3µM*
COCCCn1c(SCC(=O)n2c(C)c(C)c3ccccc32)nnc1-c1ccoc1C,0%,17%,18µM*,1%,-10%,5%
COc1ccc(C(=O)N2c3ccc(C)cc3C(C)(c3ccccc3)CC2(C)C)cc1 (centres undefined),.,.,.,.,-24%,0%
O=C(NCCCn1ccnc1)c1cn(-c2ccccc2)nc1-c1ccccc1,-9%,.,.,.,6%,12µM*
O=C(Cc1ccccc1)Nc1ccc(NC(=O)c2cccs2)cc1,-6%,25%,6%,3%,25%,2%
N/C(=N\OC(=O)CCCOc1ccccc1)c1ccc(Br)cc1,-2%,4%,2%,-1%,23%,-1%
COc1ccccc1C(=O)NCC(=O)N/N=C/c1ccncc1,4%,-10%,4%,-6%,-8%,-3%
N/C(=N\OC(=O)/C=C/c1ccccc1Cl)c1ccccn1,?,0.28µM*,?,0.5µM*,?,0.6µM*
Cc1ccc(-n2c(C)cc(C(=O)Cn3nc(C(=O)O)c4ccccc4c3=O)c2C)cc1,.,8%,4%,0%,.,5.4µM*
COc1ccc(OCc2cccc(C(=O)Nc3cc(C)on3)c2)cc1,-1%,0.1µM*,?,0.1µM*,0.2µM*,3.8µM*
C=CCn1c(SCC(=O)NCCOC)nnc1-c1cc2c(s1)CCC(CC)C2 (centres undefined),4%,-7%,-1%,-4%,11%,9.5µM*
COc1ccc(Cl)cc1NC(=O)CN(C)CC(=O)Nc1ccc(C)cc1Br,-4%,2%,-18%,-1%,-26%,-4%
N#Cc1ccccc1/C=N/Nc1nc(-c2ccccc2)c2cc(Cl)ccc2n1,5%,-4%,15%,-3%,9%,-1%
SMILES,KinaseGlo FLuc,Rab9 prom act,ELG1 genotox,NPC1 prom act,SMN2 splice enh,FLuc modulator
Cc1ccc(N2C(=O)C(CC(=O)Nc3ccc(F)cc3)N(Cc3ccc4c(c3)OCO4)C2=O)cc1 (centres undefined),.,.,.,.,?,0%
O=C(COC(=O)c1ccc(O)cc1O)c1ccc(Cl)cc1,.,0%,13%,13%,.,17µM*
O=C(CSc1nc2ccccc2[nH]1)c1ccco1,-9%,4µM*,?,?,?,17µM*
O=S(=O)(c1cc(-c2nc3ccccc3s2)ccc1Cl)N1CCOCC1,-2%,1%,-5%,-5%,-22%,-9%
Nc1nc2c(-c3ccc(Br)cc3)nnn2c2ccccc12,.,0.63µM*,12µM*,1µM*,.,0.43µM*
COc1ccc(C(=O)c2ccsc2N)cc1,.,?,?,3.5µM*,.,17µM*
CCCCNC(=O)COC(=O)c1c2c(nc3ccccc13)/C(=C/c1cccs1)CC2,-13%,-30%,-12%,-32%,11µM*,7.6µM*
Cc1ccccc1C(=O)N1CCC(C(=O)N2CCN(S(=O)(=O)c3ccccc3F)CC2)CC1,4%,-3%,-7%,-1%,-25%,-1%
COc1ccc(NC(=O)Cc2coc3cc(C)c(C(C)C)cc23)cc1S(=O)(=O)N1CCOCC1,2%,-14%,1%,-1%,-70%,?
O=C(O)/C=C/C(=O)Nc1cccnc1,-1%,-5%,5%,2%,9%,-1%
Cc1cc(-c2cn3ccccc3n2)c(C)n1-c1ccccc1,-12%,1.1µM*,15%,1.6µM*,5.6µM*,0.76µM*
Cc1ccc(NS(=O)(=O)c2cc(NC(=O)c3ccc4c(c3)NC(=O)CS4)ccc2C)c(C)c1,6%,-8%,-26%,-7%,-42%,-17%
O=C(N/N=C/c1cn(-c2ccccc2)nc1-c1cccnc1)c1cccnc1,-4%,-7%,-3%,-4%,-12%,?
COC(=O)c1ccc2c(c1)SC1=C(CCCC1=O)N2,-3%,-2%[1.84 µM],21µM*,20%,-18%,19µM*
Cc1ccc2nc(-c3ccncc3)cc(C(=O)N3CCOCC3)c2c1,.,-1%,-3%,-3%,.,-2%
Cn1cnc2cc(NCc3cccs3)ccc21,2%,4%,?,19%,28%,-3%
CCOC(=O)c1ccc2ncc(-c3ccccc3)nc2c1,-2%,3.5µM*,10µM*,3.2µM*,179%,5.4µM*
CCCCCCCOc1ccc(-c2ccc(C#N)cn2)cc1,-3%,-4%,-2%,-4%,-16%,3%
